From PubChem BioAssay (NCI)
Compounds without any hit were thinned out: in the full panel of roughly 83,000, 20% have a hit.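 Interpretation: 100, growth as untreated; towards 0, rising growth inhibition; 0, no net growth; 0 to -100, cell death. Compounds scoring below 10 were considered active.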 Values without a mark were called inactive. Activity calls are given as the source filed them.

Assays:
Assay in all cases: NCI-60 one-dose screen, 48 h (100 = growth as untreated, 0 = no growth, -100 = all killed)
Conditions in all cases: 10 µM unless noted
[1] = system: SK-MEL-2 melanoma
[2] = system: EKVX NSCLC
[3] = system: SN12C renal
[4] = system: UO-31 renal
[5] = system: TK-10 renal
[6] = system: CAKI-1 renal
[7] = system: A498 renal
[8] = system: CCRF-CEM leukemia
[9] = system: MOLT-4 leukemia
[10] = system: SR leukemia
[11] = system: RPMI-8226 leukemia
[12] = system: OVCAR-8 ovarian
[13] = system: OVCAR-5 ovarian
[14] = system: OVCAR-4 ovarian
[15] = system: SK-OV-3 ovarian
[16] = system: IGROV1 ovarian
[17] = system: OVCAR-3 ovarian
[18] = system: HS 578T breast
[19] = system: NCI/ADR-RES ovarian
[20] = system: ACHN renal

Row | Compound | growth [1] | growth [2] | growth [3] | growth [4] | growth [5] | growth [6] | growth [7] | growth [8] | growth [9] | growth [10] | growth [11] | growth [12] | growth [13] | growth [14] | growth [15] | growth [16] | growth [17] | growth [18] | growth [19] | growth [20]
1 | O=C(Nc1ccccc1)c1sc(-c2cccc(C(F)(F)F)c2)cc1O | 33.4% | 81.5% | 83.7% | 77.6% | 96.5% | 74.6% | 51.2% | 87.4% | 87.7% | 62.5% | 35.5% | 66% | 104% | 76.1% | 74.6% | 66.5% | 53.1% | 63.8% | 83.2% | –
2 | CCCCNC(=O)c1cc(NCc2cc(O)ccc2O)ccc1O | 93.6% | 95% | 89.7% | 57% | 101% | 87.3% | 88.9% | 8.3% (active) | 61.5% | 41.1% | 19.3% | 87.6% | 107% | 90.8% | 85.8% | 98.4% | 54.2% | 88% | 95% | –
3 | Cc1[nH]c(-c2nc3ccccc3[nH]2)c(C)c1C(=O)NNc1ccc(Cl)cc1 | 103% | 94.2% | 90.7% | 72.5% | 106% | 80.2% | – | 94.6% | 81.6% | 88.6% | – | 90.2% | 101% | 88.2% | – | 88% | 98.4% | 92.7% | 96.3% | –
4 | Cc1nc2ccc(C(=O)NCc3cc(C(=O)O)c(C)o3)cc2nc1C | 102% | 105% | 96.5% | 82.8% | 97.6% | 86.2% | 106% | 97.1% | 106% | – | 108% | 96.6% | 99.7% | 95.4% | 80.2% | 106% | 101% | 96.8% | 106% | –
5 | COc1cc(-c2cccc([N+](=O)[O-])c2)c(-c2nc(-c3ccccc3)c(-c3ccccc3)n2C2CC2)cc1OC | 57.6% | 57.2% | 75.1% | 37.7% | 66.2% | – | 77.6% | 48.1% | 25.9% | 57.2% | 10.8% | 62.8% | 87.3% | 62.2% | 80% | 78.5% | 66.5% | 83.4% | 62% | –
6 | CCOC(=O)c1c(C)nc2c(c1N)/C(=C/c1ccc(OC)cc1)C(=O)N2Cc1ccc(F)cc1 | -27.5% (active) | 9.23% (active) | -40% (active) | -38.4% (active) | -70.8% (active) | – | -44.2% (active) | -5.4% (active) | 1.64% (active) | 1.71% (active) | -17.2% (active) | 8.74% (active) | -45.2% (active) | 20.9% | 9.64% (active) | -9.78% (active) | -91.4% (active) | 54.7% | 15.1% | –
7 | C=C1C(=O)O[C@H]2[C@H]1CC/C(COC(=O)/C=C\C(=O)NCc1ccc(Cn3c(=O)sn(CCCI)c3=O)cc1)=C\CC[C@@]1(C)O[C@@H]21 | -64.4% (active) | -58.8% (active) | -90.8% (active) | -100% (active) | -79.3% (active) | -78.6% (active) | -17.6% (active) | -21.1% (active) | -30% (active) | -48% (active) | – | -1.28% (active) | -83.9% (active) | -89.4% (active) | 42.9% | -98.3% (active) | -93% (active) | -40.2% (active) | 1.52% (active) | –
8 | CCn1nc(C#Cc2c(C)ccc3c(Nc4ccc(Cl)cc4)nccc23)c2c(N)ncnc21 | -50.8% (active) | 36.6% | 15.6% | 8.45% (active) | 16.8% | 18.8% | 11.7% | 10.5% | 20.9% | – | 2.72% (active) | 7.01% (active) | 25.1% | 41.5% | -3.61% (active) | 12.5% | 7% (active) | 0.71% (active) | 11.6% | –
9 | Cc1cn(C2CCCCC2)c(=O)[nH]c1=O | 127% | 121% | 108% | 99.8% | 99.8% | 119% | – | 117% | 96.6% | 111% | 114% | 106% | 94.9% | 90.8% | 112% | 126% | 110% | 121% | 109% | –
10 | COc1cc2c(cc1OC)-c1ccc3cc4c(cc3c1N(CCN1CCCC1)C2)OCO4 | 57.9% | 36.3% | -29.9% (active) | 32.7% | 34.2% | – | -2.77% (active) | -5.95% (active) | 2.96% (active) | 1.64% (active) | -36.2% (active) | 6.81% (active) | 30% | 33.8% | -13.5% (active) | 4.12% (active) | 15.3% | 16.2% | 60.7% | –
11 | COc1ccccc1C(=O)NC(=S)Nc1ccc(-c2nc3ccccc3[nH]2)cc1 | 109% | 91.1% | 46% | 28.5% | – | 105% | – | 80.8% | 91.9% | 13.6% | 57.1% | 53.1% | 90.5% | -60.7% (active) | – | 69% | -36% (active) | 36.5% | 38.7% | 71.4%
12 | CC(=O)Nc1cccc(C2=CC(c3ccc(C)cc3)n3ncnc3N2)c1 (stereo unspecified) | 103% | 102% | 101% | 79.7% | – | 106% | 93.9% | 110% | – | 78.8% | 73.8% | 101% | 95.2% | 103% | 133% | 114% | 101% | 92.8% | 97.6% | 96.7%
13 | COc1cc2c(c(OC)c1OC)C(=O)/C(=C/c1cc(C)c(O)c(C)c1)S2 | 43.6% | 43.9% | 45.6% | 33% | – | 26.3% | – | 25% | – | 33.8% | 21.8% | 41.5% | 65.2% | 51.8% | – | 45.7% | 8.16% (active) | 29.4% | 14.1% | 45.8%
14 | COc1cc2c(=O)n(CCCn3ccnc3)c3c4cc5c(cc4ccc3c2cc1OC)OCO5 | 22% | 21.3% | 16.9% | -27.3% (active) | 35.3% | – | – | 3.73% (active) | 3.68% (active) | 10.5% | -31.9% (active) | 15.1% | 13.9% | 28.6% | -11.4% (active) | 19.5% | -8.36% (active) | 32.4% | 10.5% | –
15 | O=C(/C=C/C12c3ccccc3C(c3ccccc31)C1C(=O)N(c3ccccc3)C(=O)C12)c1ccccc1 (stereo unspecified) | 24.5% | 8.88% (active) | 15% | -77.5% (active) | – | 45.8% | – | 9.95% (active) | 11% | 14.2% | 1% (active) | 27.4% | -12.7% (active) | 34.1% | – | -24.5% (active) | -61.9% (active) | 20.7% | 14.2% | -15% (active)
16 | CCN(CC)CCNc1ccc(C)c2sc3cc(C)ccc3c(=O)c12 | 55.7% | 81.3% | 53.8% | 41% | 57.9% | – | – | 34% | 30.6% | 6.89% (active) | 10.4% | 57% | 79.5% | 85.3% | 74.8% | 52.4% | 76.6% | 73% | 59.2% | –
17 | Oc1[nH]c2ccccc2c1/C=c1/cc2c(c(-c3ccc(F)cc3)n1)=Nc1ccccc1-2 | -3.73% (active) | 38.2% | -0.749% (active) | -12.1% (active) | – | 14.8% | -4.07% (active) | – | -15.6% (active) | 10% | -40.5% (active) | -19.6% (active) | 0.0696% (active) | -65.1% (active) | -7.93% (active) | -7.94% (active) | -77% (active) | -7.82% (active) | -18.7% (active) | -43.4% (active)
18 | CN1C[C@@H](c2ccc(Cl)cc2)[C@]2(NC(=S)N(c3ccccc3)C2=O)[C@@]12C(=O)NC1C=CC(Br)=C[C@H]12 (stereo partly specified) | 61.2% | 71.1% | 46.1% | 40.4% | 87.2% | – | – | 30.5% | 21.4% | 48.2% | 29.3% | 70.1% | 101% | 71.6% | – | 56% | 77.2% | 68.4% | 64.3% | –
